# Data reported in paper PMC8384837, “Expanding the binding specificity for RNA recognition by a PUF domain”.
# Tests used:
# Test in all cases: yeast three-hybrid, YBZ-1, SC-Leu-His + 0.5 mM 3-AT, 4 days
# Details in all cases: tags: N-Gal4 AD-HA kept; label: inside an RPR1-promoter hybrid RNA with tandem MS2 sites; ssRNA
# [1] = target: PUM1 PUF domain R5-THV (Homo sapiens, UniProt Q14671 828-1176, C1007T;R1008H;Q1011V)
# In short: (§1)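 Sequencing with Illumina followed PCR amplification of the repeat regions from transformants grown four days on SC-Leu (input) or SC-Leu-His + 0.5 mM 3-AT (selection). The transformants were strain YBZ-1 with a LexA–MS2 coat fusion and a HIS3 reporter, carrying Pumilio-1 PUF domain libraries and matching RNA elements. The interaction score is the log change in variant frequency from input to selection, computed in log2 with a pseudocount of 1 for absent variants.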
# [2] = target: PUM1 PUF domain R5-GRF (Homo sapiens, UniProt Q14671 828-1176, C1007G;Q1011F)
# PUM1 PUF domain R5-GRF, sequence (Q14671 828-1176 C1007G/Q1011F): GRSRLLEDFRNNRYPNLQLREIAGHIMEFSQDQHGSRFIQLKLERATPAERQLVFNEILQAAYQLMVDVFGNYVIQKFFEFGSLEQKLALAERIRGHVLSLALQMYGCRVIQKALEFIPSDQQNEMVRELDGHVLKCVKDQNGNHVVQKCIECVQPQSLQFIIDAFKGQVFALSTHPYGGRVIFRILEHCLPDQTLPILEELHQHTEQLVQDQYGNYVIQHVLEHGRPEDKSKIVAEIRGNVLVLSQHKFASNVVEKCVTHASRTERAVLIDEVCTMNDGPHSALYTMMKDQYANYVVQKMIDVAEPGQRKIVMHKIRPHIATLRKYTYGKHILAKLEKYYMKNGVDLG
# In short: as §1
# [3] = target: PUM1 PUF domain R5-TRH (Homo sapiens, UniProt Q14671 828-1176, C1007T;Q1011H)
# PUM1 PUF domain R5-TRH, sequence (Q14671 828-1176 C1007T/Q1011H): as the sequence (Q14671 828-1176 C1007G/Q1011F) above, with G180T, F184H counted along it
# In short: as §1
# [4] = target: PUM1 PUF domain R8-GHK (Homo sapiens, UniProt Q14671 828-1176, N1122G;Y1123H;Q1126K)
# PUM1 PUF domain R8-GHK, sequence (Q14671 828-1176 N1122G/Y1123H/Q1126K): as the sequence (Q14671 828-1176 C1007G/Q1011F) above, with G180C, F184Q, N295G, Y296H, Q299K counted along it
# In short: as §1
# [5] = target: PUM1 PUF domain R8-RWS (Homo sapiens, UniProt Q14671 828-1176, N1122R;Y1123W;Q1126S)
# PUM1 PUF domain R8-RWS, sequence (Q14671 828-1176 N1122R/Y1123W/Q1126S): as the sequence (Q14671 828-1176 C1007G/Q1011F) above, with G180C, F184Q, N295R, Y296W, Q299S counted along it
# In short: as §1
# [6] = target: PUM1 PUF domain R8-KFN (Homo sapiens, UniProt Q14671 828-1176, N1122K;Y1123F;Q1126N)
# PUM1 PUF domain R8-KFN, sequence (Q14671 828-1176 N1122K/Y1123F/Q1126N): as the sequence (Q14671 828-1176 C1007G/Q1011F) above, with G180C, F184Q, N295K, Y296F, Q299N counted along it
# In short: as §1
# [7] = target: PUM1 PUF domain R8-RFF (Homo sapiens, UniProt Q14671 828-1176, N1122R;Y1123F;Q1126F)
# PUM1 PUF domain R8-RFF, sequence (Q14671 828-1176 N1122R/Y1123F/Q1126F): as the sequence (Q14671 828-1176 C1007G/Q1011F) above, with G180C, F184Q, N295R, Y296F, Q299F counted along it
# In short: as §1
# [8] = target: PUM1 PUF domain R8-KKG (Homo sapiens, UniProt Q14671 828-1176, N1122K;Y1123K;Q1126G)
# PUM1 PUF domain R8-KKG, sequence (Q14671 828-1176 N1122K/Y1123K/Q1126G): as the sequence (Q14671 828-1176 C1007G/Q1011F) above, with G180C, F184Q, N295K, Y296K, Q299G counted along it
# In short: as §1
# [9] = target: PUM1 PUF domain R3-THF (Homo sapiens, UniProt Q14671 828-1176, C935T;R936H;Q939F)
# PUM1 PUF domain R3-THF, sequence (Q14671 828-1176 C935T/R936H/Q939F): as the sequence (Q14671 828-1176 C1007G/Q1011F) above, with C108T, R109H, Q112F, G180C, F184Q counted along it
# In short: as §1
# [10] = target: PUM1 PUF domain R5-DFD (Homo sapiens, UniProt Q14671 828-1176, C1007D;R1008F;Q1011D)
# PUM1 PUF domain R5-DFD, sequence (Q14671 828-1176 C1007D/R1008F/Q1011D): as the sequence (Q14671 828-1176 C1007G/Q1011F) above, with G180D, R181F, F184D counted along it
# In short: as §1
# [11] = target: PUM1 PUF domain R5-GHG (Homo sapiens, UniProt Q14671 828-1176, C1007G;R1008H;Q1011G)
# PUM1 PUF domain R5-GHG, sequence (Q14671 828-1176 C1007G/R1008H/Q1011G): as the sequence (Q14671 828-1176 C1007G/Q1011F) above, with R181H, F184G counted along it
# In short: as §1
# [12] = target: PUM1 PUF domain R5-RQH (Homo sapiens, UniProt Q14671 828-1176, C1007R;R1008Q;Q1011H)
# PUM1 PUF domain R5-RQH, sequence (Q14671 828-1176 C1007R/R1008Q/Q1011H): as the sequence (Q14671 828-1176 C1007G/Q1011F) above, with G180R, R181Q, F184H counted along it
# In short: as §1
# [13] = target: PUM1 PUF domain R3-FRL (Homo sapiens, UniProt Q14671 828-1176, C935F;Q939L)
# PUM1 PUF domain R3-FRL, sequence (Q14671 828-1176 C935F/Q939L): as the sequence (Q14671 828-1176 C1007G/Q1011F) above, with C108F, Q112L, G180C, F184Q counted along it
# In short: as §1
# [14] = target: PUM1 PUF domain R7-RPE (Homo sapiens, UniProt Q14671 828-1176, S1079R;N1080P)
# PUM1 PUF domain R7-RPE, sequence (Q14671 828-1176 S1079R/N1080P): as the sequence (Q14671 828-1176 C1007G/Q1011F) above, with G180C, F184Q, S252R, N253P counted along it
# In short: as §1
# [15] = target: PUM1 PUF domain R3-APK (Homo sapiens, UniProt Q14671 828-1176, C935A;R936P;Q939K)
# PUM1 PUF domain R3-APK, sequence (Q14671 828-1176 C935A/R936P/Q939K): as the sequence (Q14671 828-1176 C1007G/Q1011F) above, with C108A, R109P, Q112K, G180C, F184Q counted along it
# In short: as §1
# PUM1 PUF domain R5-THV, sequence (Q14671 828-1176 C1007T/R1008H/Q1011V): as the sequence (Q14671 828-1176 C1007G/Q1011F) above, with G180T, R181H, F184V counted along it
sequence,measurement,setting,value
GGCUAGAACUAGUGGAUCCCCCGGCGCCCGGCGGCUCGAGCCCGGGUAAGUGUUAAUAGUCUGCAUGCCGCCGGGCGCCAUGCCUGCAGGUCGACUCUAGAAAACAUG,binding signal,[1],3.33 log2 enrichment (interaction score)
same,binding signal,[2],3.3 log2 enrichment (interaction score)
same,binding signal,[3],4.41 log2 enrichment (interaction score)
GGCUAGAACUAGUGGAUCCCCCGGCGCCCGGCGGCUCGAGCCCGGGUAAGCGUAAAUAGUCUGCAUGCCGCCGGGCGCCAUGCCUGCAGGUCGACUCUAGAAAACAUG,binding signal,[4],2.58 log2 enrichment (interaction score)
same,binding signal,[5],5.59 log2 enrichment (interaction score)
same,binding signal,[6],2.26 log2 enrichment (interaction score)
same,binding signal,[7],5.12 log2 enrichment (interaction score)
same,binding signal,[8],2.43 log2 enrichment (interaction score)
GGCUAGAACUAGUGGAUCCCCCGGCGCCCGGCGGCUCGAGCCCGGGUAAGUGUAAAUAGUCUGCAUGCCGCCGGGCGCCAUGCCUGCAGGUCGACUCUAGAAAACAUG,binding signal,[5],4.8 log2 enrichment (interaction score)
same,binding signal,[9],3.81 log2 enrichment (interaction score)
same,binding signal,[2],1.75 log2 enrichment (interaction score)
same,binding signal,[10],3.03 log2 enrichment (interaction score)
same,binding signal,[6],2.9 log2 enrichment (interaction score)
same,binding signal,[3],5.68 log2 enrichment (interaction score)
same,binding signal,[11],3.84 log2 enrichment (interaction score)
GGCUAGAACUAGUGGAUCCCCCGGCGCCCGGCGGCUCGAGCCCGGGUAAGUGUCAAUAGUCUGCAUGCCGCCGGGCGCCAUGCCUGCAGGUCGACUCUAGAAAACAUG,binding signal,[12],3.64 log2 enrichment (interaction score)
same,binding signal,[10],2.82 log2 enrichment (interaction score)
same,binding signal,[11],2.77 log2 enrichment (interaction score)
GGCUAGAACUAGUGGAUCCCCCGGCGCCCGGCGGCUCGAGCCCGGGUAAGUGUAAGUAGUCUGCAUGCCGCCGGGCGCCAUGCCUGCAGGUCGACUCUAGAAAACAUG,binding signal,[13],4.24 log2 enrichment (interaction score)
GGCUAGAACUAGUGGAUCCCCCGGCGCCCGGCGGCUCGAGCCCGGGUAAGUUUAAAUAGUCUGCAUGCCGCCGGGCGCCAUGCCUGCAGGUCGACUCUAGAAAACAUG,binding signal,[14],3.87 log2 enrichment (interaction score)
GGCUAGAACUAGUGGAUCCCCCGGCGCCCGGCGGCUCGAGCCCGGGUAAGUGUAAUUAGUCUGCAUGCCGCCGGGCGCCAUGCCUGCAGGUCGACUCUAGAAAACAUG,binding signal,[15],4.11 log2 enrichment (interaction score)
